Our source for the growth inhibition values is PubChem BioAssay (NCI).

A short description of assay [1]: NCI Yeast Anticancer Drug Screen. Data for the rad50 strain (AID 155).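 Further: 0% = growth of vehicle-only cultures of the same strain.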 The conditions noted are these: S. cerevisiae rad50 strain growth inhibition, hits give high values. The gist of the method: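 A DNA repair-deficient yeast mutant serves as the test organism; compound-induced growth inhibition is calculated against vehicle-treated cells.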
A short description of assay [2]: NCI Yeast Anticancer Drug Screen. Data for the mec2-1 strain (AID 157). The settings on record: S. cerevisiae mec2-1 strain, hits give high values. The gist of the method:
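Growth inhibition is read against vehicle-treated controls after compound exposure of the mec2-1 yeast strain, which is defective in DNA damage repair or cell cycle control.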

A short description of assay [3]: NCI Yeast Anticancer Drug Screen. Data for the sgs1 mgt1 strain (AID 161).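 Further: 0% = growth of cultures given vehicle only.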 The settings on record: S. cerevisiae sgs1 mgt1 strain, hits give high values. The gist of the method:
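Yeast cells carrying a defined DNA-repair defect were exposed to test compounds. Growth inhibition was measured relative to vehicle-treated controls.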

A short description of assay [4]: NCI Yeast Anticancer Drug Screen. Data for the cln2 rad14 strain (AID 165).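 Further: 0% = growth equal to vehicle treated cultures.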 The conditions noted are these: S. cerevisiae cln2 rad14 strain, hits give high values. The gist of the method:
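Growth inhibition, relative to vehicle-treated controls, is the read-out. The test organism is a yeast strain with defined genetic alterations, cln2 rad14.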

The nature of assay [5]: NCI Yeast Anticancer Drug Screen. Data for the bub3 strain (AID 167). The settings on record: S. cerevisiae bub3 mutant strain, hits give high values. In short, it runs like this: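 Inhibition values come from growth of compound-treated mutant yeast normalised to vehicle-treated controls.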
Assay [6] can be described thus: NCI Yeast Anticancer Drug Screen. Data for the mlh1 rad18 strain (AID 175). The settings on record: S. cerevisiae mlh1 rad18 strain growth inhibition, hits give high values. In short, it runs like this: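 Cells of a genetically altered yeast strain, deficient in DNA damage repair, were treated with compound. Their growth was then compared with that of vehicle-treated cultures to give inhibition.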

The mark [7] stands for this setting: at 5.0 µM (retest, dose inferred, filed as 0.5).
The mark [8] stands for this setting: at 50.0 µM (retest, dose inferred, filed as 5.0).

This is part of a sample that, as a whole, favours compounds with a hit. Of some 79,000 tested, about 15% had one in any assay. Values without a mark were called inactive. The source made the active and inactive calls. No stated cut-off is given here; in the data, active means growth inhibition above about 70%; inactive means the rest.

Consider `O=[N+]([O-])c1ccc(/C=N/O)s1`, for which the growth inhibition in assay [1] (setting [7]) was -11%; in assay [1] (setting [8]), 99% (active); in assay [1] (at 50.0 µM), 99.5% (active); in assay [2] (setting [7]), 3%; in assay [2] (setting [8]) it was 100% (active); in assay [2] (at 50.0 µM) it was 99.7% (active). Besides, the growth inhibition was -7% in assay [3] (setting [7]); 99% (active) in assay [3] (setting [8]); 97.7% (active) in assay [3] (at 50.0 µM); 10% in assay [4] (setting [7]); 95% (active) in assay [4] (setting [8]); 99.2% (active) in assay [4] (at 50.0 µM). The growth inhibition is -17% in assay [5] (setting [7]); 99% (active) in assay [5] (setting [8]); 99.7% (active) in assay [5] (at 50.0 µM); 12% in assay [6] (setting [7]); 99% (active) in assay [6] (setting [8]); 99.3% (active) in assay [6] (at 50.0 µM).

`O=C(c1cccs1)N(C(=S)N1CCN(c2ccccn2)CC1)C1CCCCC1`: the growth inhibition is 4% in assay [1] (setting [7]); 66% in assay [1] (setting [8]); 54.5% in assay [1] (at 50.0 µM); -8% in assay [2] (setting [7]); 61% in assay [2] (setting [8]); 54.8% in assay [2] (at 50.0 µM). Also, the growth inhibition in assay [3] (setting [7]) is 8%; in assay [3] (setting [8]), 31%; in assay [3] (at 50.0 µM), 67.2%; in assay [4] (setting [7]), 15%; in assay [4] (setting [8]), 44%; in assay [4] (at 50.0 µM) it was 38.8%. Also, the growth inhibition in assay [5] (setting [7]) was 2%; in assay [5] (setting [8]) it was 31%; in assay [5] (at 50.0 µM), 68.6%; in assay [6] (setting [7]), 8%; in assay [6] (setting [8]), 29%; in assay [6] (at 50.0 µM) it was 49.6%.

Take `c1ccc(-n2c3ccccc3c3ccccc32)cc1`: the growth inhibition in assay [1] (setting [7]) is 4%; in assay [1] (setting [8]), 11%; in assay [1] (at 50.0 µM), 86.7% (active); in assay [2] (setting [7]), 4%; in assay [2] (setting [8]) it was 3%; in assay [2] (at 50.0 µM) it was 82.2% (active). Also, the growth inhibition is 1% in assay [3] (setting [7]); 9% in assay [3] (setting [8]); 88.2% (active) in assay [3] (at 50.0 µM); 1% in assay [4] (setting [7]); -12% in assay [4] (setting [8]); 37.9% in assay [4] (at 50.0 µM). In addition, the growth inhibition in assay [5] (setting [7]) is 5%; in assay [5] (setting [8]) it was 21%; in assay [5] (at 50.0 µM), 88.2% (active); in assay [6] (setting [7]) it was -1%; in assay [6] (setting [8]), 11%; in assay [6] (at 50.0 µM), 84.5% (active).

`CC(=O)OCC(C(N)=O)(c1ccccc1)c1ccccc1`: the growth inhibition was -5% in assay [1] (setting [7]); 1% in assay [1] (setting [8]); -2.6% in assay [1] (at 50.0 µM); -2% in assay [2] (setting [7]); 2% in assay [2] (setting [8]); -10% in assay [2] (at 50.0 µM). Moreover, the growth inhibition in assay [3] (setting [7]) is -1%; in assay [3] (setting [8]) it was -5%; in assay [3] (at 50.0 µM), 12.8%; in assay [4] (setting [7]), -5%; in assay [4] (setting [8]), -3%; in assay [4] (at 50.0 µM), 91.5% (active). The growth inhibition in assay [5] (setting [7]) was -7%; in assay [5] (setting [8]), -1%; in assay [5] (at 50.0 µM), 2.8%; in assay [6] (setting [7]), -6%; in assay [6] (setting [8]), -6%; in assay [6] (at 50.0 µM), 11%.

For the compound `N#CC(O)C(Br)(Br)Br` (stereo not given), the growth inhibition in assay [1] (setting [7]) was -3%; in assay [1] (setting [8]), 61%; in assay [1] (at 50.0 µM), 82.7% (active); in assay [2] (setting [7]), -3%; in assay [2] (setting [8]) it was 38%; in assay [2] (at 50.0 µM), 74.3% (active). The growth inhibition in assay [3] (setting [7]) is -4%; in assay [3] (setting [8]), 46%; in assay [3] (at 50.0 µM) it was 83.3% (active); in assay [4] (setting [7]), 6%; in assay [4] (setting [8]), 18%; in assay [4] (at 50.0 µM) it was 21.9%. Moreover, the growth inhibition in assay [5] (setting [7]) is -1%; in assay [5] (setting [8]), 69%; in assay [5] (at 50.0 µM) it was 84.7% (active); in assay [6] (setting [7]), 1%; in assay [6] (setting [8]) it was 72% (active); in assay [6] (at 50.0 µM), 86% (active).

In the case of `C/C(=N/NC(=S)N(C)C)c1ccccc1O`, the growth inhibition in assay [1] (setting [7]) was 2%; in assay [1] (setting [8]), 13%; in assay [1] (at 50.0 µM), -28.2%; in assay [2] (setting [7]), -34%; in assay [2] (setting [8]), 9%; in assay [2] (at 50.0 µM), 86.3% (active). The growth inhibition in assay [3] (setting [7]) is -43%; in assay [3] (setting [8]), 16%; in assay [3] (at 50.0 µM), 52%; in assay [4] (setting [7]), 18%; in assay [4] (setting [8]), 3%; in assay [4] (at 50.0 µM), 77.9% (active). The growth inhibition in assay [5] (setting [7]) was -29%; in assay [5] (setting [8]), 21%; in assay [5] (at 50.0 µM) it was 36.8%; in assay [6] (setting [7]), -17%; in assay [6] (setting [8]), 28%; in assay [6] (at 50.0 µM) it was 16.7%.

Consider `Cc1ccc(-c2n[nH]c(=O)n2/N=C\c2ccccc2)cc1`, for which the growth inhibition in assay [1] (setting [7]) is 21%; in assay [1] (setting [8]), 38%; in assay [1] (at 50.0 µM), 40.9%; in assay [2] (setting [7]), 18%; in assay [2] (setting [8]), 25%; in assay [2] (at 50.0 µM) it was 21.9%. For the same compound, the growth inhibition in assay [3] (setting [7]) was 28%; in assay [3] (setting [8]), 39%; in assay [3] (at 50.0 µM), 50.1%; in assay [4] (setting [7]), 12%; in assay [4] (setting [8]) it was 31%; in assay [4] (at 50.0 µM), 15.2%. In addition, the growth inhibition in assay [5] (setting [7]) was 4%; in assay [5] (setting [8]), 23%; in assay [5] (at 50.0 µM), 23%; in assay [6] (setting [7]), 17%; in assay [6] (setting [8]), 44%; in assay [6] (at 50.0 µM), 59%.

On to `OCC1CCCCCCCCCCC1`, for which the growth inhibition is -2% in assay [1] (setting [7]); 90% (active) in assay [1] (setting [8]); 98.2% (active) in assay [1] (at 50.0 µM); 0% in assay [2] (setting [7]); 66% in assay [2] (setting [8]); 75.2% (active) in assay [2] (at 50.0 µM). The growth inhibition in assay [3] (setting [7]) is 1%; in assay [3] (setting [8]), 22%; in assay [3] (at 50.0 µM), 94.3% (active); in assay [4] (setting [7]), 1%; in assay [4] (setting [8]), 30%; in assay [4] (at 50.0 µM) it was 92.3% (active). The growth inhibition was 10% in assay [5] (setting [7]); 58% in assay [5] (setting [8]); 94.7% (active) in assay [5] (at 50.0 µM); -1% in assay [6] (setting [7]); 51% in assay [6] (setting [8]); 89.2% (active) in assay [6] (at 50.0 µM).

As to `CCCCCCCCCCCCCC(=O)OCCCC1CCCO1` (stereo not given), the growth inhibition in assay [1] (setting [7]) was -2%; in assay [1] (setting [8]) it was -2%; in assay [1] (at 50.0 µM), 8.55%; in assay [2] (setting [7]), -2%; in assay [2] (setting [8]), 2%; in assay [2] (at 50.0 µM), -13.8%. The growth inhibition is -1% in assay [3] (setting [7]); 4% in assay [3] (setting [8]); 13.2% in assay [3] (at 50.0 µM); 7% in assay [4] (setting [7]); 7% in assay [4] (setting [8]); 53.6% in assay [4] (at 50.0 µM). Further, the growth inhibition in assay [5] (setting [7]) is -2%; in assay [5] (setting [8]), -3%; in assay [5] (at 50.0 µM) it was 11.3%; in assay [6] (setting [7]), 11%; in assay [6] (setting [8]), 0%; in assay [6] (at 50.0 µM) it was -38.2%.

For `CCCCCCCCCCCCCCCCCC(=O)OC(C)CCC1CCCO1` (stereo not given), the growth inhibition in assay [1] (setting [7]) is 4%; in assay [1] (setting [8]), -6%; in assay [1] (at 50.0 µM) it was 26.4%; in assay [2] (setting [7]), 1%; in assay [2] (setting [8]), 0%; in assay [2] (at 50.0 µM), 12.8%. In addition, the growth inhibition was 5% in assay [3] (setting [7]); 11% in assay [3] (setting [8]); 5.9% in assay [3] (at 50.0 µM); 5% in assay [4] (setting [7]); 3% in assay [4] (setting [8]); 0.1% in assay [4] (at 50.0 µM). Further, the growth inhibition in assay [5] (setting [7]) is 1%; in assay [5] (setting [8]) it was -2%; in assay [5] (at 50.0 µM) it was -5.95%; in assay [6] (setting [7]), 1%; in assay [6] (setting [8]) it was -58%; in assay [6] (at 50.0 µM), 13%.
